Hits are enriched below; roughly 4.2% of the tested compounds scored in any of these assays.
Sfp inh = qHTS Assay for Inhibitors of Bacillus subtilis Sfp phosphopantetheinyl transferase (PPTase) | Potency, µM, inactives show largest response in the series, negative = inhibition, usual class: inhibitors | 3.5% of 310,000 active | Biochemical Sfp PPTase activity, qHTS | 4'-phosphopantetheinyl transferase ffp (Bacillus subtilis), Q9F4F7;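 note: the enzyme is Sfp with the accession as filed and its product quenches rhodamine fluorescence; 0% = enzyme reaction without inhibitor and -100% = no enzyme wells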
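Fluorescence-quenching assay with 15 nM Sfp, 5 uM rhodamine-CoA and 12.5 uM BHQ-2-labelled ybbR peptide in pH 7.6 Hepes/MgCl2 buffer. Enzyme was pre-incubated with compound for 15 min at room temperature. Rate was taken from the 30-min fluorescence change (525/598 nm).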
VDR inh = Inhibitors of the vitamin D receptor (VDR): qHTS. Vitamin D3 receptor (Homo sapiens), P11473. VDR-SRC2-3 peptide fluorescence polarization, 2 h. 0.93% of 400,000 active. Potency, µM, inactives show max response, negative = inhibition, usual class: inhibitors
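Measured by FP: displacement of SRC2-3 coactivator peptide from VDR by library compounds, following a two-hour ambient incubation.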
PLK1 PBD inh = qHTS for Inhibitors of PLK1-PDB (polo-like kinase 1 - polo-box domain): Primary Screen; AID 720504, 2013; Serine/threonine-protein kinase PLK1 (Homo sapiens), P53350; 2.8% of 360,000 active; Potency, µM, inactives show max response, negative = inhibition, usual class: inhibitors; Plk1 PBD binding of FITC phosphopeptide, fluorescence polarization; note: series mostly up to about 57 µM; nearly all actives have a fitted effect of over 65% in size
Target sequence (P53350 whole entry, looked up, the tested form may be a part): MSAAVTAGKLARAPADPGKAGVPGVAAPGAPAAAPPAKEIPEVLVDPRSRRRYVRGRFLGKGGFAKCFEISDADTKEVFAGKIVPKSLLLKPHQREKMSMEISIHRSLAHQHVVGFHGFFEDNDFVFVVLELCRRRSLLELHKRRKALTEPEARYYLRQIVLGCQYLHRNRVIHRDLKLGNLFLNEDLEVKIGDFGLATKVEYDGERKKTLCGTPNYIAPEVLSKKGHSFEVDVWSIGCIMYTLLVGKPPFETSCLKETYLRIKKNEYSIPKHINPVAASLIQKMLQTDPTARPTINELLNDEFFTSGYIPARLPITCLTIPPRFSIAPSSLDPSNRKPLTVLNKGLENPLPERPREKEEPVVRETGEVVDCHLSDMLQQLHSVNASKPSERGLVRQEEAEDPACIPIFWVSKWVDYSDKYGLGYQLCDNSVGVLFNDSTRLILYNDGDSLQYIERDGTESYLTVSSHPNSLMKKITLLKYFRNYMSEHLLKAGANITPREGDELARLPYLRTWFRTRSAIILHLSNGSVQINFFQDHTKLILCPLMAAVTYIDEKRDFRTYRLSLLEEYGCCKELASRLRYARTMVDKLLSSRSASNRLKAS
ALOX12 inh = Primary qHTS assay for inhibitors of human arachidonate 12S-lipoxygenase (ALOX12): Round 2; AID 1671190, 2021; 1.1% of 580,000 active; Potency, µM (series often up to 108 µM), without a hit: at the top dose activity change, negative = inhibition, hits mostly inhibitors; purified 12hLO, xylenol orange hydroperoxide absorbance
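Purified human 12hLO at 150 nM in 25 mM Hepes, 0.01% Triton X-100, pH 7.0, preincubated 15 min at room temperature with compound. Reaction started with 40 uM arachidonic acid, 30 min at room temperature. Hydroperoxide measured by Fe-xylenol orange, 573/405 nm absorbance ratio.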
Active calls of the source: *; ? = inconclusive; nt = no result given; [ ] = dose if it differs, or a comment. Calls come from the whole dose curve; as a rule, active = well fitted curve in the direction sought with a large enough effect; inconclusive = small, poorly fitted or top-dose-only effect, or another doubt; inactive = no such curve, though single readings can be large; an effect the other way counts as inactive or inconclusive. Unless noted, % is set by controls: 0 for no effect and ±100 for the full control effect; potency is the fitted concentration of half-maximal effect.

SMILES	Sfp inh	VDR inh	PLK1 PBD inh	ALOX12 inh
COc1ccccc1C(C#N)C(C)=O (configuration not stated)	nt	nt	nt	2%
O=C1NC(=O)C(=Cc2ccc(-c3ccc(F)cc3O)o2)C(=O)N1	50µM*	28µM*	1.2µM*	?
CN(C)c1ccc(/C=C2/C(=O)NC(=O)N(CCc3ccc(F)cc3)C2=O)cc1	-23%	?	6µM*	?
O=C1NCCCCCCN(Cc2ccncc2)[C@@H]2CN(C(=O)COc3ccc(F)cc3)CC[C@@H]12	nt	nt	nt	33%
N#CC12c3ccccc3C(=O)N1Cc1cnnn1-c1ccccc12 (configuration not stated)	nt	nt	-9%	18%
COc1cc2c(cc1OCc1ccncc1)NC(=O)C21CCN(Cc2nccs2)CC1	nt	nt	nt	15%[176 µM]
Cc1ccccc1-n1c(O)c(/C=N/NC(=O)c2ccccc2O)c(=O)[nH]c1=S	6%	?	4.2µM*	?
COCCCn1c(-c2ccc(OC)cc2)cc(C(=O)NC2CCCCCCC2)c1C	-8%	-20%	-17%	-7%
CN1CCN(C(=O)Cc2c[nH]c3ncc(-c4ccc(F)c(Cl)c4)cc23)CC1	nt	nt	nt	8%[176 µM]
COc1ccc(C(=O)C2CCCN(Cc3ccc(F)cc3F)C2)cc1F (configuration not stated)	24%	-20%	-2%	-24%
CCOC(=O)c1c(N)n(CCCOC(=O)c2ccco2)c2nc3ccccc3nc12	7%	-9%	-15%	0%
C=C[C@H]1CN2CC[C@H]1C[C@@H]2CNS(=O)(=O)c1ccccc1	nt	nt	nt	-1%[176 µM]
COc1cc2c(cc1OC)-c1c(OC)c(OC)c(CO)c3c1C(C2)N(C)CC3 (configuration not stated)	-1%	nt	nt	nt
CN(C)c1ccc(/C=C2\CCCN=C2c2cccnc2)cc1	-14%	nt	nt	?
Cc1ccc(OP(=O)(Nc2cccc(C)c2)Oc2ccc(C)cc2)cc1	7%	-6%	-14%	-9%
Cc1ccc(OCC(=O)Nc2ccc(Cl)cc2C(=O)c2ccccc2)cc1C	nt	-16%	nt	-30%
C[N+]1(C)C2CCC1CC(OC(=O)c1c[nH]c3ccccc13)C2 (configuration not stated)	-5%	7%	4%	45µM*
CCOc1cncc(/C=C/CCNC)c1	-10%	?	nt	18µM*
CCc1ccc(N2C(=O)NC(=O)C(Cc3ccc(OC)cc3OC)C2=O)cc1 (configuration not stated)	50µM*	-15%	-12%	?
COc1ccc(N2C(=O)/C(=C/c3cc(C)n(-c4ccc(C)cn4)c3C)C(=O)NC2=S)c(OC)c1	35µM*	-10%	30µM*	35µM*
CCOC(=O)N1CCCN(/[N+]([O-])=N/Oc2ccc([N+](=O)[O-])cc2[N+](=O)[O-])CC1	-5%	?	nt	nt
Cc1nonc1CC(=O)N1C[C@H](O)[C@@H](N2CCC(O)CC2)C1	nt	nt	nt	13µM*
Cc1cccc(N=Nc2ccc(N(C)C)cc2)c1	-6%	0%	1%	1%
Cc1ccccc1-c1nn2c(=O)cc(CN3CCN(C(=O)COc4ccccc4Cl)CC3)nc2s1	nt	2%	nt	-18%
O=c1[nH]c(=O)n(C2CCCCC2)c(O)c1C1NCCc2ccccc21 (configuration not stated)	35µM*	?	0%	0%
SMILES	Sfp inh	VDR inh	PLK1 PBD inh	ALOX12 inh
Cc1ccccc1-n1c(O)c(/C=N/Nc2nc3c(c(=O)n(C)c(=O)n3C)n2C)c(=O)[nH]c1=S	50µM*	-2%	-9%	?
CC/C=C\C/C=C\C/C=C\C/C=C\C/C=C\CCCC(=O)NCCCC(=O)O	18%	-10%	nt	nt
CC(C)(C)c1ccc(O)c(N=Cc2c(O)ccc3ccccc23)c1	17%	14%	29%	7.9µM*
COc1ccc(NC2=NC(C)(C)CS2)cc1	56µM*	8%	21µM*	0%
CC[C@H](C)/C=C(C)/C=C/C1=CC2=C(Cl)C(=O)[C@@](C)(OC(C)=O)C(=O)C2=CO1	nt	40µM*	1.1µM*	nt
COc1ccc(Cc2c(O)[nH]c(=S)[nH]c2=O)cc1	56µM*	-14%	27µM*	28µM*
COc1ccc(OCC(=O)N2CCN(CCc3ccncc3)CC2)cc1	nt	5%	nt	?
COc1ccccc1N1CCN(C[C@H]2CN3CC[C@H]2C[C@@H]3CNC(=O)Nc2ccccc2)CC1	nt	nt	nt	94%
Cc1nn(-c2ccccc2)c2c1C(c1ccc(F)cc1F)C(C#N)=C(N)O2 (configuration not stated)	3%	?	21µM*	-1%

Source: PubChem
